The campaign covered roughly 1,600 compounds. About 20 (1%) were called active.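 Rule for the calls: active = ratio of uncleaved NAD to its breakdown product ADP-ribose above 4, meaning the enzyme was inhibited; inactive = the rest.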 The list comes from a sample in which actives are over-represented; it also holds similar structures and randomly drawn compounds.
Molecular target: NAD(+) hydrolase SARM1 (Homo sapiens) (UniProt Q6SZW1)
Assay: inhibition of SAM-TIR NAD hydrolysis to ADPR – cell lysate, HPLC readout, primary screen (AID 1508615);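 note: substrate NAD at 5 µM with 60 min at 37 °C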
Settings: HEK293T SAM-TIR lysate, NAD/ADPR ratio by HPLC; at 5 µM; stronger effect = higher value

Chain of NAD(+) hydrolase SARM1 (Homo sapiens) (Q6SZW1 whole entry, looked up): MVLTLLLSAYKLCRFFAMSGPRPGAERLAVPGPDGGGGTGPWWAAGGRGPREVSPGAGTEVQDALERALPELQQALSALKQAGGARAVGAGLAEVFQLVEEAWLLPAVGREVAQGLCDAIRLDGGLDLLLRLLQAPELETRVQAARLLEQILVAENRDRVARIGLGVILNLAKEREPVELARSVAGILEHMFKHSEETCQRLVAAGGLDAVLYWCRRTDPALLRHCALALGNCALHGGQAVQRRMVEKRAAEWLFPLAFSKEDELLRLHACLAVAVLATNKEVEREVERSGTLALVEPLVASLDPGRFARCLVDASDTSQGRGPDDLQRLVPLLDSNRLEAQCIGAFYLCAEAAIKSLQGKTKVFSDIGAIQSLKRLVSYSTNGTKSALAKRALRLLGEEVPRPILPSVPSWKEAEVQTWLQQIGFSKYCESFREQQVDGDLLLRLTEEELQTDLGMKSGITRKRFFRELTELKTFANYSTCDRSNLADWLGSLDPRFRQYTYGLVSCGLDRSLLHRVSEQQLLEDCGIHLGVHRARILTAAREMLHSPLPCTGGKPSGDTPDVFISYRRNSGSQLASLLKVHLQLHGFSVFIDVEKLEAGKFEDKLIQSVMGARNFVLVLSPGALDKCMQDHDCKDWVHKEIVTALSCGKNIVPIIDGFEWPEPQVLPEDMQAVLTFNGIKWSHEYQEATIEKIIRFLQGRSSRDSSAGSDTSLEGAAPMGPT

NAD/ADPR ratio, active:
CCOc1ccc(NC(=O)C2CCCN(C)C2)cc1 (centres undefined) 11.2, Cc1ccc2c(c1)c1ccc3c(c1n2C)C(=O)C=CC3=O 5.6, Oc1cc(CNC2CCCCC2)c(O)cc1CNC1CCCCC1 10.8, CC(=O)c1cc(O)c2ccccc2c1O 10.2, CC1(C)CC[C@]2(C(=O)n3ccnc3)CC[C@]3(C)[C@H](C(=O)C=C4[C@@]5(C)C=C(C#N)C(=O)C(C)(C)[C@@H]5CC[C@]43C)[C@@H]2C1 6.5, Cc1cccc2c1c1ccc3c(c1n2C)C(=O)C=CC3=O 8.3, O=C(c1ccccc1)C1C(c2ccccc2)C1[N+](=O)[O-] (centres undefined) 5.3, COC(=O)CC1(C(=O)OC)Nc2cc(Cl)c(Cl)cc2S(=O)(=O)N1O (centres undefined) 13.5, Cc1cc(O)c(-c2cc(O)c(C)cc2O)cc1O 5.8

NAD/ADPR ratio, inactive:
CC12CCC(C(=Nc3ccc(N=C4C(=O)C5(C)CCC4C5(C)C)cc3)C1=O)C2(C)C 3, COC1CC(C)C(OC)c2cc(O)cc(c2O)NC(=O)/C(C)=C/C=C\C(C)C(OC(N)=O)/C(C)=C\C(C)C1OC (centres undefined) 3, COc1ccc(C(=S)N2CCN(c3ccccc3Cl)CC2)cc1OC 3, S=c1nc[nH]c2c1cnn2-c1ccccc1 3, Cn1cnc([N+](=O)[O-])c1Sc1ncn[nH]1 3, Cc1ccc(N2CCN(CC(O)COc3cccc(C)c3)CC2)cc1 (centres undefined) 3, Cc1nnc(Cc2ccccc2)c2n[nH]c(C)c12 3, Cn1c(=O)c2c(nc(N3CCOCC3)n2C)n(C)c1=O 3, O=C1NC(=O)C2(CCc3ccccc32)N1 (centres undefined) 3, c1cncc(-c2nc3ccccc3s2)c1 3, CC(O)c1nc2c(c(=O)n(C)c(=O)n2C)n1C (centres undefined) 3, O=C1NC(=O)N2CCSC2(Cc2ccccc2)N1 (centres undefined) 3, O=[N+]([O-])c1ccc(Sc2ncccn2)c([N+](=O)[O-])c1 3, O=C(O)CCC(=O)OCCN(Cc1ccc(Oc2ccc([N+](=O)[O-])cc2)cc1)C(=O)C(Cl)Cl 3, O=C(c1cccnc1)c1cc(-c2ccccn2)c(=O)n2ccccc12 3, OC(C#Cc1ccccc1)(c1ccccc1)c1ccccc1 3, CCOC(=O)Cc1cc(=O)[nH]n(-c2ccccc2)c1=O 3, CS/C(=C\c1ccc(C(=O)c2ccc(C)cc2)n1C)S(C)=O (centres undefined) 3, Cc1nc(-c2ccccc2)c(Cc2ccccc2O)c(=O)[nH]1 3, NC(N)=Nc1nc2ccc([N+](=O)[O-])cc2[nH]1 3, CC(C)(c1cc(Cl)c(O)c(CN2CCOCC2)c1)c1cc(Cl)c(O)c(CN2CCOCC2)c1 3, CC(=O)Nc1cc(NC(C)=O)ncn1 3, Nc1nc(=S)c2ncn(C3CCCC3)c2[nH]1 3, CCCCOc1nc2c(c(=O)n(C)c(=O)n2C)n1C 3, NC(N)=NC(=S)Nc1ccc(Cl)cc1 3, c1ccc(-c2cn3ccccc3n2)cc1 3, Nc1ccc2c(c1Cl)C(=O)c1ccc(N)c(Cl)c1C2=O 3, CCOC(=O)Cc1c[nH]c(=S)[nH]c1=O 3, CC1CCC(C(C)C)C(NC(=O)c2ccncc2)C1 (centres undefined) 3, CN(C)C(=O)c1cccc(COc2ccc(N3C(N)=NC(N)=NC3(C)C)cc2Cl)c1 3, COc1cc(CCC(=O)O)on1 3, O=C(O)c1ccc(NCc2nc3ccccc3[nH]2)cc1 3, O=C(Oc1ccccc1)c1cccc2cccc(C(=O)Oc3ccccc3)c12 3, S=C1N(c2ccccc2)CN(C2CCCCC2)CN1c1ccccc1 3, Cc1cc(=O)n2c3c(c4c(cc13)c(CN(C)C)cc(=O)n4C)OC2 3, CN1C(=O)CC2(C)C1=CCc1scnc12 (centres undefined) 3, O=c1[nH]cnc(CN2CCCCC2)c1O 3, O=C(O)c1ccc(OCCOc2ccccc2)cc1 3, Nc1nc(N)nc(C2C=CCCC2)n1 (centres undefined) 3, Cc1ccc(-c2cssc2=S)cc1 3, CCCCN1CCNC1=S 3, Clc1ccc(SCNc2ccccc2Cl)cc1 3, NC(=S)Nc1cccc(Cl)c1 3, CCCCSc1nc(C(=O)O)cc(=O)[nH]1 3, Clc1ccc(-c2n[nH]c3c2Cc2ccccc2-3)cc1Cl 3, Cc1oc2c(c(C)nn2-c2ccccc2)c(=O)c1Cl 3, CNc1ncn(-c2c(C)cccc2C)c(=O)n1 3, O=C(Nc1ccc(Cl)c([N+](=O)[O-])c1)Nc1nc2ccccc2s1 3, O=C(OCC1CCC=CO1)C1CCC=CO1 (centres undefined) 3, CCC(CO)Nc1nc2ccc(Cl)cc2c2ccccc12 (centres undefined) 3

Reference: PubChem BioAssay AID1508615 (Milbrandt Lab, Department of Genetics, Washington …, 2020)
